A selection: hits, their analogues and other compounds. The true share with any hit is near 7.4%.
SMN2 splice up – enhancers of SMN2 splice variant expression | HEK293 SMN2-luciferase splicing reporter, luminescence, 30-36 h | Potency, µM (highest dose often 46.1 µM), usual class: activators | actives 2.8% (n = 210,000) | AID 1458; note: nearly all actives have a fitted effect of over 55% in size
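qHTS luciferase splicing reporter: luminescence rises when SMN2 exon 7 is included in transfected HEK293 cells. Compound exposure lasted 30-36 h at 37C, with 4.5 mM final sodium butyrate as control, followed by a ONE-Glo read.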
ELG1 genotoxic – genotoxicity induction in ELG1-luciferase HEK293T cells; AID 504466; Potency, µM (doses to about 46 µM), actives largely listed as activators; actives 1.3% (n = 330,000); HEK293T ELG1-luciferase reporter, luminescence, 16 h; note: nearly all actives have a fitted effect of over 60% in size
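After overnight (16 hr) compound treatment at 37 °C, ELG1-luciferase HEK293T cells were lysed with ONE-Glo; luminescence quantified 30 min later at room temperature.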
FLuc modulator – counter-screen for miR-21 project: firefly luciferase inhibitors or activators; P08659; purified FLuc, Km substrates, luminescence inhibition; Potency, µM (series often up to 57.5 µM), most hits filed as inhibitors; actives 6.9% (n = 360,000); AID 588342; note: nearly all actives have a fitted effect of over 55% in size
Target sequence (P08659 whole entry, looked up): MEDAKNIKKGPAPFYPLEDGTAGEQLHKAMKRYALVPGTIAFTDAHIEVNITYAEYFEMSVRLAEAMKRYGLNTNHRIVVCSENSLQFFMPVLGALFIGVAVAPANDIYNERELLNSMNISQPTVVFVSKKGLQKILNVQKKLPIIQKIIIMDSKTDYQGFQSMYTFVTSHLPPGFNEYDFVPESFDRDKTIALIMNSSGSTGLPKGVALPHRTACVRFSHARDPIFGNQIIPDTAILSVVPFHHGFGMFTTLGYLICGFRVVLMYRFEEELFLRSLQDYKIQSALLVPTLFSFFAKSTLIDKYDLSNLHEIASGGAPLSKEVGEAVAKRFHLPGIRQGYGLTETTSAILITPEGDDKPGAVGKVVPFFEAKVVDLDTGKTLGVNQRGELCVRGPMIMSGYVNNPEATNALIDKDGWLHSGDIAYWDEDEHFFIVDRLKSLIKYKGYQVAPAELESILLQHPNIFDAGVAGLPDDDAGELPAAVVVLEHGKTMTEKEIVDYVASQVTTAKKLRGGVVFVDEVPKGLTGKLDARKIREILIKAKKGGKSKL
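Biochemical qHTS of compounds, final roughly 60 µM downward over six points, against 10 nM purified firefly luciferase using Km concentrations of substrates (10 uM D-luciferin, 10 uM ATP) in Tris acetate pH 7.5 buffer; luminescence output.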
Rab9 promoter act – activators of Rab9 promoter; Huh7 Rab9 promoter-luciferase reporter, luminescence, 24 h; Potency, µM (titrated, usually from 9.22 µM), actives largely listed as activators; actives 2.8% (n = 320,000); note: nearly all actives have a fitted effect of over 60% in size
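Rab9 promoter-driven luciferase in stably transfected Huh7 cells; 1500 cells/well rested 2 h, exposed to compound in DMSO for 24 h at 37 °C, 5% CO2. Luminescence read 10 min after adding luciferase reagent at ambient temperature.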
NPC1 promoter act – NPC1 promoter activation; Huh7 NPC1 promoter luciferase reporter, 24 h; Potency, µM (series often up to 9.22 µM), actives largely listed as activators; actives 2.4% (n = 320,000); AID 485313; note: nearly all actives have a fitted effect of over 60% in size
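NPC1 promoter–luciferase Huh7 cells; 24 h compound; luminescence.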
A number is an active result; . = inactive; ? = inconclusive; / = no result given; [ ] = dose if it differs, or a comment. Calls come from the whole dose curve; as a rule, active = well fitted curve in the direction sought with a large enough effect; inconclusive = small, poorly fitted or top-dose-only effect, or another doubt; inactive = no such curve, though single readings can be large; an effect the other way counts as inactive or inconclusive.

SMILES | SMN2 splice up | ELG1 genotoxic | FLuc modulator | Rab9 promoter act | NPC1 promoter act
Cc1ccc(NC(=S)c2nc3ccccc3s2)cc1 | ? | . | 0.95µM | 2.8µM | 1.3µM
C/C(=N/Oc1nc(C)cc(C)n1)c1ccc(Cl)cc1Cl | . | . | . | . | .
Cn1c(NC(=O)c2cccc(Cn3cc(Cl)cn3)c2)nc2ccccc21 | 13µM | 10µM | 19µM | 2.2µM | 2.2µM
O=C(CN1C(=O)COc2ccc(S(=O)(=O)N3CCCCC3)cc21)NCc1ccccc1Cl | / | .[9.26 µM] | . | . | .
Cc1cc(C)c2c(n1)sc1c(=O)n(-c3ccccc3C(F)(F)F)nnc12 | . | / | . | / | /
Cc1nc(NC(=O)/C=C/c2ccccc2)n[nH]1 | ? | . | ? | . | .
Cc1cccc(C(=O)Nc2ccn(C)n2)c1 | / | ? | ? | 2.51µM | ?
Cc1ccccc1C(=O)Nc1ccc(Br)cn1 | / | 9.2µM | 11µM | 3.5µM | ?
Nc1ccccc1C(=O)Nc1ccc(Cl)cc1Cl | / | ? | 10.7µM | 2.51µM | ?
CCOC(=O)c1ccccc1NC(=O)c1ccc2nc[nH]c2c1 | / | . | . | . | .
C/C(=N\Nc1nc2ccccc2[nH]1)c1ccc2c(c1)OCO2 | . | . | 27µM | . | .
CCN(CC)CC(=O)Nc1nc(-c2ccc(Cl)cc2)cs1 | . | . | . | . | .
Cc1ccc(CNc2ccc3c(c2)nc(C)n3C)cc1 | / | 2.1µM | 4.3µM | 0.63µM | 0.56µM
CSc1ccc(Cl)c(C(=O)Nc2ccc(Cl)cn2)c1 | / | . | . | . | .
Cc1ccc(/C=C/C(=O)NC2=NCCS2)cc1 | 0.5µM | 2.9µM | 1.3µM | 0.5µM | ?
O=C1/C(=C/c2cccc([N+](=O)[O-])c2)CCc2ccccc21 | . | . | 9.5µM | . | .
CCCN(CCC)CCNC(=O)Cn1cnc2sc(C)c(S(=O)(=O)N3CCN(c4ccccc4OC)CC3)c2c1=O | . | / | . | / | /
NC(=O)c1nnn(-c2ccccc2)c1N | . | . | . | . | .
COC(=O)c1sc(NC(=O)c2ccncc2)nc1C | / | . | 24µM | . | .
N/C(=N/OC(=O)c1cccc([N+](=O)[O-])c1)c1cccc([N+](=O)[O-])c1 | . | . | ? | . | .
CCn1nnc2cc(C(=O)Nc3ccc(OC)cc3)ccc21 | / | / | . | / | /
COc1ccc(NC(=O)Nc2ccc(OCC(=O)N3CCOCC3)cc2)cc1OC | / | . | 13µM | . | .
COC(=O)c1c(NC(=O)c2ccco2)sc(C)c1C | ? | . | . | . | .
O=C(Nc1cc(Cl)ccc1O)c1cc(-c2ccco2)on1 | / | 21µM | ? | . | .
Cc1cccc(-n2c(SCC(=O)Nc3ccccc3C)nc3c(oc4ccccc43)c2=O)c1 | . | / | . | / | /
SMILES | SMN2 splice up | ELG1 genotoxic | FLuc modulator | Rab9 promoter act | NPC1 promoter act
COc1cccc(C=Nc2ccccc2C(=O)Nc2nccs2)c1OC | . | ? | . | . | .
O=C(CSc1ncnc2ccccc12)c1ccco1 | / | ? | 3.01µM | 3.16µM | 3.16µM
COCC(C)n1c(C)cc(C(=O)CSc2nc3ccccc3c(=O)[nH]2)c1C (centres undefined) | . | . | ? | . | .
NC(=O)C1CCN(c2nc(-c3ccc4c(c3)OCO4)cs2)CC1 | / | / | 19µM | / | /
CCOC(=O)C1(Cc2cccc(Cl)c2)CCCN(C(=O)c2cccnc2)C1 (centres undefined) | / | . | . | . | .
COc1ccc(NC(=O)Nc2cccc(C)n2)cc1 | 11µM | 12µM | 8.5µM | ? | ?
Cc1cc(/C=C2/NC(=O)NC2=O)c(C)n1-c1ccccn1 | ? | . | 21µM | . | .
COc1ccccc1-c1ncnn1-c1sc2c(c1C#N)CCCCC2 | . | / | 1.5µM | / | /
CSc1ccccc1C(=O)Nc1ccc2c(c1)OCCO2 | . | / | ? | / | /
Cn1/c(=N/NC(=O)c2ccccc2F)sc2ccccc21 | ? | ? | 15µM | 2.8µM | ?
Cc1ccc(-c2nc3nc4ccccc4nc3n2Cc2ccco2)cc1 | 8.9µM | 2.9µM | 11µM | . | .
CN1CCN(CCCBr)CC1 | .[9.22 µM] | / | / | / | /
CN(C)c1ccc(NC(=O)Cn2cc3c(n2)CCCC3)cc1 | . | ? | 19µM | . | .
O=C(O)Cc1ccc2oc(-c3cccnc3)nc2c1 | . | . | ? | . | .
Cc1ccc(Cl)cc1Nc1nn2c(=O)c3ccc(C(=O)NC4CCCCC4)cc3nc2s1 | / | / | . | / | /
O=C(N/N=C/c1cc(Br)cc(Br)c1O)c1ccncc1 | . | ? | . | . | .
COc1ccccc1/C=C/C=N/n1c(-c2cc(C)[nH]n2)n[nH]c1=S | . | . | 21µM | . | .
CNCCCNC(=O)c1ccc(/C=N/O)nc1 | . | . | . | . | .
